Several values for one entry are separate records, joined by “and”; a condition that tells them apart may be missing. Identical values can stand only once. Compounds without any hit were thinned out: in the full panel of roughly 79,000, 15% have a hit. Activity calls are given as the source filed them. Cut-off read from the data, not from the text of the source: active = growth inhibition above about 70%; inactive = the rest.
Experiment: NCI Yeast Anticancer Drug Screen. Data for the bub3 strain (AID 167)
Conditions: S. cerevisiae bub3 mutant strain, at 5.0 µM (retest, dose inferred, filed as 0.5), stronger effect = higher value
How it was run: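 Yeast carrying a defined mutation is treated with each compound, and growth is compared with that of vehicle-exposed cells to give inhibition.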

Compound	growth inhibition
CC(=O)O/C=C1\c2ccccc2CCC1c1ccc2ccccc2c1 (stereo unspecified)	5% (inactive)
CCOc1ccccc1NC1=C(Cl)C(=O)c2ccccc2C1=O	99% (active)
CCc1cccc(C)c1N1C(=O)C(=O)C(c2nc3ccccc3o2)/C(=N\NS(=O)(=O)c2ccc(C)cc2)C1=O (stereo unspecified)	8% (inactive)
O=C(CC(=O)c1ccccc1)CC(=O)c1cccc(Cl)c1	8% (inactive)
CC(O)c1c2ccccc2cc2ccccc12 (stereo unspecified)	-1% (inactive)
CCCCCCCCCCCCCCCCC#N	-3% (inactive)
O=C1/C(=C/c2cccc(Br)c2)CCc2ccccc21	44% (inactive)
CC1(C)c2ccccc2Cc2cc3ccccc3nc21	-3% (inactive)
C=C1C(=O)O[C@@H]2C[C@@]3(C)CCC[C@H](C)C3=C[C@H]12	4% (inactive)
O=C1C=CC(=O)c2c1cc1ccccc1c2O	22% (inactive)
Cc1c(CNc2ccc(Cl)c(Cl)c2Cl)cnc2nc(N)nc(N)c12	28% (inactive)
O=C(O)C1(Cc2ccc3c(c2)CCC3)Cc2cc3c(cc2C1)CCC3	-11% (inactive)
O=C(c1ccc(O)c(Br)c1)c1cc(Br)ccc1O	85% (active)
C/C(=N\OC(=O)c1ccccc1)[N+](=O)[O-]	-61% (inactive)
O=C(c1ccccc1)C(Br)CCCC(Br)C(=O)c1ccccc1 (stereo unspecified)	23% (inactive)

Same assay, conditions: S. cerevisiae bub3 mutant strain, at 50.0 µM (retest, dose inferred, filed as 5.0), stronger effect = higher value

Compound	growth inhibition
COc1cc(C(c2cc3c(cc2O)OCO3)N2CCN(C(c3cc(OC)c(OC)c(OC)c3)c3cc4c(cc3O)OCO4)CC2)cc(OC)c1OC (stereo unspecified)	91% (active)
Cc1cc(N)c(C)c2c1[nH]c1ccc(Br)cc12	95% (active)
COc1ccc(C2c3cc4c(cc3OC(O)(CO)C2C(=O)O)OCO4)cc1 (stereo unspecified) (tested in a mixture with another compound)	95% (active)
CCCCCC(/C=N/Nc1nc(C)cc(=O)[nH]1)=C\c1ccccc1	83% (active)
O=C1/C(=C/c2ccc([N+](=O)[O-])cc2)CNC/C1=C\c1ccc([N+](=O)[O-])cc1	99% (active)
CC(c1ccc2cccc(F)c2c1)c1ccccc1C(=O)O (stereo unspecified)	97% (active)
CN(NC(=O)CC(=O)NN(C)C(=S)c1ccccc1)C(=S)c1ccccc1	73% (active)
O=c1nc(N2CCCC2)nc(N2CCCC2)s1	-10% (inactive)
CC(=O)SC1C(=O)N(C)C(SC(C)=O)C(=O)N1C (stereo unspecified)	-3% (inactive)
CCN(CC)CC(O)c1ccnc2c(O)cccc12 (stereo unspecified)	42% (inactive)
O=C(O)CC(NC(=O)CP(=O)(O)O)C(=O)O.[NH-]C1CCCCC1[NH-].[Pt+2] (stereo unspecified)	23% (inactive)
COc1ccc(-c2nc3c(C(=O)NCCN(C)C)cccc3c3ccccc23)cc1	54% (inactive)
C[C@]12CCC(=O)C=C1CC[C@@H]1[C@@H]2[C@@H](O)C[C@@]2(C)[C@H]1CC[C@]2(O)C(=O)COC(=O)CCC1CCCC1	95% (active)
O=C1C=CC(=O)N1c1cccc([N+](=O)[O-])c1	99% (active)
CC(=O)O/C=C1\c2ccccc2CCC1c1ccc2ccccc2c1 (stereo unspecified)	4% (inactive)
CCOc1ccccc1NC1=C(Cl)C(=O)c2ccccc2C1=O	97% (active)
CCc1cccc(C)c1N1C(=O)C(=O)C(c2nc3ccccc3o2)/C(=N\NS(=O)(=O)c2ccc(C)cc2)C1=O (stereo unspecified)	14% (inactive)
O=C(CC(=O)c1ccccc1)CC(=O)c1cccc(Cl)c1	94% (active)
CC(O)c1c2ccccc2cc2ccccc12 (stereo unspecified)	81% (active)
CCCCCCCCCCCCCCCCC#N	-9% (inactive)
O=C1/C(=C/c2cccc(Br)c2)CCc2ccccc21	82% (active)
CC1(C)c2ccccc2Cc2cc3ccccc3nc21	98% (active)
C=C1C(=O)O[C@@H]2C[C@@]3(C)CCC[C@H](C)C3=C[C@H]12	95% (active)
O=C1C=CC(=O)c2c1cc1ccccc1c2O	96% (active)
Cc1c(CNc2ccc(Cl)c(Cl)c2Cl)cnc2nc(N)nc(N)c12	46% (inactive)
O=C(O)C1(Cc2ccc3c(c2)CCC3)Cc2cc3c(cc2C1)CCC3	-11% (inactive)
O=C(c1ccc(O)c(Br)c1)c1cc(Br)ccc1O	97% (active)
C/C(=N\OC(=O)c1ccccc1)[N+](=O)[O-]	85% (active)
O=C(c1ccccc1)C(Br)CCCC(Br)C(=O)c1ccccc1 (stereo unspecified)	73% (active)

Same assay, conditions: S. cerevisiae bub3 mutant strain, at 50.0 µM, stronger effect = higher value

Compound	growth inhibition
COc1cc(C(c2cc3c(cc2O)OCO3)N2CCN(C(c3cc(OC)c(OC)c(OC)c3)c3cc4c(cc3O)OCO4)CC2)cc(OC)c1OC (stereo unspecified)	6.55% (inactive)
Cc1cc(N)c(C)c2c1[nH]c1ccc(Br)cc12	87.2% (active)
COc1ccc(C2c3cc4c(cc3OC(O)(CO)C2C(=O)O)OCO4)cc1 (stereo unspecified) (tested in a mixture with another compound)	87% (active)
CC(=O)OC1COC(SC(=N)N)C(OC(C)=O)C1OC(C)=O (stereo unspecified)	1.65% (inactive) and 6.55% (inactive) and -1.75% (inactive)
CCCCCC(/C=N/Nc1nc(C)cc(=O)[nH]1)=C\c1ccccc1	53% (inactive)
NCC(=O)NC(CO)C(=O)O (stereo unspecified)	-24.7% (inactive) and -11.4% (inactive) and -3.6% (inactive)
O=C1/C(=C/c2ccc([N+](=O)[O-])cc2)CNC/C1=C\c1ccc([N+](=O)[O-])cc1	83.8% (active)
CC(c1ccc2cccc(F)c2c1)c1ccccc1C(=O)O (stereo unspecified)	93.9% (active)
OC(c1ccccc1)C(O)c1ccccc1 (stereo unspecified)	9.4% (inactive) and 11.6% (inactive) and 15.7% (inactive)
CN(NC(=O)CC(=O)NN(C)C(=S)c1ccccc1)C(=S)c1ccccc1	76% (active)
O=c1nc(N2CCCC2)nc(N2CCCC2)s1	-4.15% (inactive)
CC(=O)SC1C(=O)N(C)C(SC(C)=O)C(=O)N1C (stereo unspecified)	95.6% (active)
CCN(CC)CC(O)c1ccnc2c(O)cccc12 (stereo unspecified)	0.1% (inactive)
Nc1ccc(S(=O)(=O)O)c2ccccc12	-1.95% (inactive) and -17.8% (inactive) and 7.6% (inactive)
O=C(O)CC(NC(=O)CP(=O)(O)O)C(=O)O.[NH-]C1CCCCC1[NH-].[Pt+2] (stereo unspecified)	-12.2% (inactive)
COc1ccc(-c2nc3c(C(=O)NCCN(C)C)cccc3c3ccccc23)cc1	-15.3% (inactive)
C[C@]12CCC(=O)C=C1CC[C@@H]1[C@@H]2[C@@H](O)C[C@@]2(C)[C@H]1CC[C@]2(O)C(=O)COC(=O)CCC1CCCC1	77.2% (active)
O=C1C=CC(=O)N1c1cccc([N+](=O)[O-])c1	99.3% (active)
CC(=O)O/C=C1\c2ccccc2CCC1c1ccc2ccccc2c1 (stereo unspecified)	27.9% (inactive)

Compound	growth inhibition
COC1OC2COC(c3ccccc3)OC2C(O)C1O (stereo unspecified)	-9.35% (inactive) and -19.9% (inactive) and -17.4% (inactive)
CCOc1ccccc1NC1=C(Cl)C(=O)c2ccccc2C1=O	97.8% (active)
CCc1cccc(C)c1N1C(=O)C(=O)C(c2nc3ccccc3o2)/C(=N\NS(=O)(=O)c2ccc(C)cc2)C1=O (stereo unspecified)	6.6% (inactive)
O=C(CC(=O)c1ccccc1)CC(=O)c1cccc(Cl)c1	78.5% (active)
CC(O)c1c2ccccc2cc2ccccc12 (stereo unspecified)	50.5% (inactive)
CCCCCCCCCCCCCCCCC#N	52.2% (inactive)
CSc1ccccc1C(=O)O	-30.5% (inactive) and -6.5% (inactive) and -34% (inactive)
O=C1/C(=C/c2cccc(Br)c2)CCc2ccccc21	74.6% (active)
CC1(C)c2ccccc2Cc2cc3ccccc3nc21	94% (active)
Cc1ccc(S(=O)(=O)OCC(O)C(O)COS(=O)(=O)c2ccc(C)cc2)cc1 (stereo unspecified)	9.15% (inactive) and -12.4% (inactive) and 6.35% (inactive)
C=C1C(=O)O[C@@H]2C[C@@]3(C)CCC[C@H](C)C3=C[C@H]12	81.3% (active)
O=C1C=CC(=O)c2c1cc1ccccc1c2O	-5.75% (inactive)
Cc1c(CNc2ccc(Cl)c(Cl)c2Cl)cnc2nc(N)nc(N)c12	51.5% (inactive)
O=C(O)C1(Cc2ccc3c(c2)CCC3)Cc2cc3c(cc2C1)CCC3	82.2% (active)
O=C(c1ccc(O)c(Br)c1)c1cc(Br)ccc1O	96% (active)
OCC(O)C(O)C(O)C(O)CNCC(O)C(O)C(O)C(O)CO (stereo unspecified)	13% (inactive) and 14.2% (inactive) and 3.75% (inactive)
C/C(=N\OC(=O)c1ccccc1)[N+](=O)[O-]	56.9% (inactive)
O=C(c1ccccc1)C(Br)CCCC(Br)C(=O)c1ccccc1 (stereo unspecified)	97.3% (active)
